Experimental data from the supplement of paper PMC10849652.
Targets with a hit are over-represented here; the source holds about 7,900 in all. About 0.6% of all pairs of compound and target were hits. A number with no mark means an inactive call.

What was measured:
Assay in all cases: log2 fold change, soluble protein after heating vs DMSO (PISA); higher = thermal stabilisation; K562 cells, 10 uM, 30 min; active = over 0.2 and 3.5 SD of the protein, either way, in both replicates (recomputed)
[1] = compound: CC[C@@H]1C(=O)N(C)c2cnc(Nc3ccc(C(=O)NC4CCN(C)CC4)cc3OC)nc2N1C1CCCC1
In short: (§1)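 Values are thermal stability changes relative to control samples and are taken from duplicates. They are stated as log2 fold changes. Before quantification by TMTpro 16plex LC-MS/MS with equalised channel sums, K562 cells at 2×10^6 cells/mL were treated with 10 μM compound for 30 min, heated in aliquots for 3 min across 48°C-58°C, pooled, extracted in PBS with 0.5% NP-40 at 4°C, and centrifuged at 21,000xg for 90 min to give the soluble supernatant.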

volasertib = compound: CC[C@@H]1C(=O)N(C)c2cnc(Nc3ccc(C(=O)N[C@H]4CC[C@H](N5CCN(CC6CC6)CC5)CC4)cc3OC)nc2N1C(C)C [volasertib]
In short: as §1

[2] = compound: CC[C@H](C)N1C=C(C2=C(C=C(C=C21)C3=CN=C(C=C3)N4CCNCC4)C(=O)NCC5=C(C=C(NC5=O)C)C)C
In short: as §1

epoxomicin = compound: CC[C@H](C)[C@@H](C(=O)N[C@@H]([C@@H](C)O)C(=O)N[C@@H](CC(C)C)C(=O)[C@]1(CO1)C)NC(=O)[C@H]([C@@H](C)CC)N(C)C(=O)C [epoxomicin]
In short: as §1

[3] = compound: CCn1c(C(=O)N(C2CC2)C2CC2)cc2c3c(ncn3C)c(Nc3cc(C)n(C)n3)nc21
In short: as §1

[4] = compound: CCn1cc(-c2ccnc3[nH]c(-c4cccc(CN(C)C)c4)cc23)c(-c2ccc(NC(=O)N(C)C)cc2)n1
In short: as §1

[5] = compound: CN(C)CC(=O)Nc1ccc2[nH]c(=O)c3ccccc3c2c1
In short: as §1

rosiglitazone = compound: CN(CCOC1=CC=C(C=C1)C[C@H]2C(=O)NC(=O)S2)C3=CC=CC=N3 (racemic) [rosiglitazone]
In short: as §1

[6] = compound: CN1C2=C(C3=C1C(=O)N(N=C3)CC4=CC(=CC=C4)N)SC(=C2)S(=O)C
In short: as §1

[7] = compound: CN1CCC(CNc2ccc3ncc(-c4cccc(OC(F)(F)F)c4)n3n2)CC1
In short: as §1

saracatinib = compound: CN1CCN(CCOc2cc(OC3CCOCC3)c3c(Nc4c(Cl)ccc5c4OCO5)ncnc3c2)CC1 [saracatinib]
In short: as §1

sotrastaurin = compound: CN1CCN(c2nc(C3=C(c4c[nH]c5ccccc45)C(=O)NC3=O)c3ccccc3n2)CC1 [sotrastaurin]
In short: as §1

alvocidib = compound: CN1CC[C@H](c2c(O)cc(O)c3c(=O)cc(-c4ccccc4Cl)oc23)[C@H](O)C1 [alvocidib]
In short: as §1

Tubastatin A = compound: CN1CCc2c(c3ccccc3n2Cc2ccc(C(=O)NO)cc2)C1 [Tubastatin A]
In short: as §1

[8] = compound: CNC(=O)C1=CC=CC=C1NC2=NC(=NC=C2Cl)NC3=C(C=C(C=C3)N4CCOCC4)OC
In short: as §1

defactinib = compound: CNC(=O)c1ccc(Nc2ncc(C(F)(F)F)c(NCc3nccnc3N(C)S(C)(=O)=O)n2)cc1 [defactinib]
In short: as §1

rucaparib = compound: CNCc1ccc(-c2[nH]c3cc(F)cc4c3c2CCNC4=O)cc1 [rucaparib]
In short: as §1

[9] = compound: CNc1nc(-c2ccc3c(N)n[nH]c3c2)cc(N2C[C@@H](C(=O)NC3CCCCC3)CC[C@H]2C)n1
In short: as §1

encorafenib = compound: COC(=O)N[C@@H](C)CNc1nccc(-c2cn(C(C)C)nc2-c2cc(Cl)cc(NS(C)(=O)=O)c2F)n1 [encorafenib]
In short: as §1

[10] = compound: COC(=O)[C@H](CCSC)NC(=O)C1=C(C=C(C=C1)NC[C@H](CS)N)C2=CC=CC=C2
In short: as §1

Sequence of UniProt Q9H6S1 (Q9H6S1 whole entry, looked up): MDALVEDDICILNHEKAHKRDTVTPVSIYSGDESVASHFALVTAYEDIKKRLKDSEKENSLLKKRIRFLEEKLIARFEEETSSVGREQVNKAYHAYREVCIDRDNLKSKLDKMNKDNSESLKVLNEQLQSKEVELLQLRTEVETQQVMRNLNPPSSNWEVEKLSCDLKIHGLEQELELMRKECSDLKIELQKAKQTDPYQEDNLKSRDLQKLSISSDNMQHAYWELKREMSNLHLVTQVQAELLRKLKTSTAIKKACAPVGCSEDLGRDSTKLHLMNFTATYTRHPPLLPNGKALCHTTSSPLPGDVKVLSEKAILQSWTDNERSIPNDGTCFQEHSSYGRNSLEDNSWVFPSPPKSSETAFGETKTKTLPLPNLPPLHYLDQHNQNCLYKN
Sequence of UniProt P54922 (P54922 whole entry, looked up): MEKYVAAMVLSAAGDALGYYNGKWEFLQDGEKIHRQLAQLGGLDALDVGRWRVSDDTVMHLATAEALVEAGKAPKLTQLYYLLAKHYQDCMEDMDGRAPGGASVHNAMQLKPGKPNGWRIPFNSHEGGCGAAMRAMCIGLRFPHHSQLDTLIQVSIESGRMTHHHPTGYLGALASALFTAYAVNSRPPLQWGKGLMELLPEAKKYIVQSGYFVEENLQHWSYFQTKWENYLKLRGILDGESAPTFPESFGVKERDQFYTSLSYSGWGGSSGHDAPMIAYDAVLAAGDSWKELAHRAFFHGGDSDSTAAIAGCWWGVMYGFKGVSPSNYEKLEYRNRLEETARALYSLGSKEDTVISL
Sequence of UniProt Q8IUR7 (Q8IUR7 whole entry, looked up): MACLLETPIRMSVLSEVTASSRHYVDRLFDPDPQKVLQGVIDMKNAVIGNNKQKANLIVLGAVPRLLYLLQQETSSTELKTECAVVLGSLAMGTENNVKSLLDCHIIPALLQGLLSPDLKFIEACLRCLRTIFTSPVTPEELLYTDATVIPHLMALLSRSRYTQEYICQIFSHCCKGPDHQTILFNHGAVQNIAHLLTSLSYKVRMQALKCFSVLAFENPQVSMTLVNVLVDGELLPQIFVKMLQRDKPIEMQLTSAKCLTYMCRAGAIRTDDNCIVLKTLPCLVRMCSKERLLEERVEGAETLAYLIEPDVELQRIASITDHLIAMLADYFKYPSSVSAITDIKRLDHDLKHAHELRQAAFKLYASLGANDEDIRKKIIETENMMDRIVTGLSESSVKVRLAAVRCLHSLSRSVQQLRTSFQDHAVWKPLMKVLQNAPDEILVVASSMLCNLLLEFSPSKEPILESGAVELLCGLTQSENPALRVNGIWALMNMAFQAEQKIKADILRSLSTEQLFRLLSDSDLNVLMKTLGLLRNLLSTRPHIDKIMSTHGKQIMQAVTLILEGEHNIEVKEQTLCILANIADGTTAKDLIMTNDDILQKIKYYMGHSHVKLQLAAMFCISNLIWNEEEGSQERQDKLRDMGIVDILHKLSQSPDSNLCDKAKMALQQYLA
Sequence of UniProt Q9NWB6 (Q9NWB6 whole entry, looked up): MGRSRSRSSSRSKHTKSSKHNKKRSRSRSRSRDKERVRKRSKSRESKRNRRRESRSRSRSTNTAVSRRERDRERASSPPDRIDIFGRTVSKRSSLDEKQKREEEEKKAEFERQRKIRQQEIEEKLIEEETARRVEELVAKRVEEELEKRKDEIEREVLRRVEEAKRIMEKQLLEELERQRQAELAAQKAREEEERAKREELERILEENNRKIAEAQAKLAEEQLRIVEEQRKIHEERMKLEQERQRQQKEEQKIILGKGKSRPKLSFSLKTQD
Sequence of UniProt Q96F25 (Q96F25 whole entry, looked up): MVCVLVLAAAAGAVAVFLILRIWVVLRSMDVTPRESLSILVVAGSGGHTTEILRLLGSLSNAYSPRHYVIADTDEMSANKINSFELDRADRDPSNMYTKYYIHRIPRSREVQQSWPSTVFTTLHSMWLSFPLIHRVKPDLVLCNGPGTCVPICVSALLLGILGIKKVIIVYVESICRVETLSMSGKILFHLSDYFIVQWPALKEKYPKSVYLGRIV
Sequence of UniProt Q8IXM2 (Q8IXM2 whole entry, looked up): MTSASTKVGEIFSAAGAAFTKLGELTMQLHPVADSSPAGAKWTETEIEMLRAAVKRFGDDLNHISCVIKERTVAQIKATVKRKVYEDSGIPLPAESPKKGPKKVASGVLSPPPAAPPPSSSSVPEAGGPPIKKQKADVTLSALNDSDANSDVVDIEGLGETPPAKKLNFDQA
Sequence of UniProt P42331 (P42331 whole entry, looked up): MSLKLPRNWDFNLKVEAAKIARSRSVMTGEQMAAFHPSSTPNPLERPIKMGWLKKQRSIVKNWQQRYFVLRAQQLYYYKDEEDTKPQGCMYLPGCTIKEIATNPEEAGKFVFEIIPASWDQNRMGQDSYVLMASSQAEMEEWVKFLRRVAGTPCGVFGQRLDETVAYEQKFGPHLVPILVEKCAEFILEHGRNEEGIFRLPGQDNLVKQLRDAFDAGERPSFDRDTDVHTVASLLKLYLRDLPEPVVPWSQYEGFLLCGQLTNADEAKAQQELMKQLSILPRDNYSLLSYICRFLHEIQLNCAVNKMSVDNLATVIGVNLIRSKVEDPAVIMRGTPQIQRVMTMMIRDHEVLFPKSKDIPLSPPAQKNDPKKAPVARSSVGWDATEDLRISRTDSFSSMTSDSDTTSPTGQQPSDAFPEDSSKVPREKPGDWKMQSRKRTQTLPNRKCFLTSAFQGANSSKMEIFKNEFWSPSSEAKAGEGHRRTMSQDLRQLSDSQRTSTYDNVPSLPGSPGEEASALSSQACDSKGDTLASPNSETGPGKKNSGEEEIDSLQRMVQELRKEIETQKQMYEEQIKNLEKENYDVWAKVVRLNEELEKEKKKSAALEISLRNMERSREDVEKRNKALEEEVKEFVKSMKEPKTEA
Sequence of UniProt Q9BTT0 (Q9BTT0 whole entry, looked up): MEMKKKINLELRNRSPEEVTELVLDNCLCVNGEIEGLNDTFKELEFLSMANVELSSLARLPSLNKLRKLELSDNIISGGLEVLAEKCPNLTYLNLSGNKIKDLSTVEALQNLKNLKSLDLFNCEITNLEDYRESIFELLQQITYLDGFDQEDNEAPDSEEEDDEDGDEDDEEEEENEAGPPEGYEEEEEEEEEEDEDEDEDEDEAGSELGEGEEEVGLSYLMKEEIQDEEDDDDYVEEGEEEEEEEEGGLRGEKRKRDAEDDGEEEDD
Sequence of UniProt Q86WA6 (Q86WA6 whole entry, looked up): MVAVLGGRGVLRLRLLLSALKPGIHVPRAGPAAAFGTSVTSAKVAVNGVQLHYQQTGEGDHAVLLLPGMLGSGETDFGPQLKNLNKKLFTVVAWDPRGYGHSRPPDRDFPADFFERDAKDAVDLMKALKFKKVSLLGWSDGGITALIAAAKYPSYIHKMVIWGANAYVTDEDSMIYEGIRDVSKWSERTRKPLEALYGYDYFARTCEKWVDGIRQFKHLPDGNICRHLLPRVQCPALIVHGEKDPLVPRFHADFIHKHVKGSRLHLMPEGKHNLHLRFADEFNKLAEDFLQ
Sequence of UniProt P18846 (P18846 whole entry, looked up): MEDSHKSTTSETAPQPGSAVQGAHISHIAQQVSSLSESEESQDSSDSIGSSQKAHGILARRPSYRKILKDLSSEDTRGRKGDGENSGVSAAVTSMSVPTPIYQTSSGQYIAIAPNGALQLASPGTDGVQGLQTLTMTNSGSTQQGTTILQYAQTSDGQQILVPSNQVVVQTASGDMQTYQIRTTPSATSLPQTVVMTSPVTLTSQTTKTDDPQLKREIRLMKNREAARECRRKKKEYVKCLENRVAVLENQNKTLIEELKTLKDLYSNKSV
Sequence of UniProt Q9UKV3 (Q9UKV3 whole entry, looked up): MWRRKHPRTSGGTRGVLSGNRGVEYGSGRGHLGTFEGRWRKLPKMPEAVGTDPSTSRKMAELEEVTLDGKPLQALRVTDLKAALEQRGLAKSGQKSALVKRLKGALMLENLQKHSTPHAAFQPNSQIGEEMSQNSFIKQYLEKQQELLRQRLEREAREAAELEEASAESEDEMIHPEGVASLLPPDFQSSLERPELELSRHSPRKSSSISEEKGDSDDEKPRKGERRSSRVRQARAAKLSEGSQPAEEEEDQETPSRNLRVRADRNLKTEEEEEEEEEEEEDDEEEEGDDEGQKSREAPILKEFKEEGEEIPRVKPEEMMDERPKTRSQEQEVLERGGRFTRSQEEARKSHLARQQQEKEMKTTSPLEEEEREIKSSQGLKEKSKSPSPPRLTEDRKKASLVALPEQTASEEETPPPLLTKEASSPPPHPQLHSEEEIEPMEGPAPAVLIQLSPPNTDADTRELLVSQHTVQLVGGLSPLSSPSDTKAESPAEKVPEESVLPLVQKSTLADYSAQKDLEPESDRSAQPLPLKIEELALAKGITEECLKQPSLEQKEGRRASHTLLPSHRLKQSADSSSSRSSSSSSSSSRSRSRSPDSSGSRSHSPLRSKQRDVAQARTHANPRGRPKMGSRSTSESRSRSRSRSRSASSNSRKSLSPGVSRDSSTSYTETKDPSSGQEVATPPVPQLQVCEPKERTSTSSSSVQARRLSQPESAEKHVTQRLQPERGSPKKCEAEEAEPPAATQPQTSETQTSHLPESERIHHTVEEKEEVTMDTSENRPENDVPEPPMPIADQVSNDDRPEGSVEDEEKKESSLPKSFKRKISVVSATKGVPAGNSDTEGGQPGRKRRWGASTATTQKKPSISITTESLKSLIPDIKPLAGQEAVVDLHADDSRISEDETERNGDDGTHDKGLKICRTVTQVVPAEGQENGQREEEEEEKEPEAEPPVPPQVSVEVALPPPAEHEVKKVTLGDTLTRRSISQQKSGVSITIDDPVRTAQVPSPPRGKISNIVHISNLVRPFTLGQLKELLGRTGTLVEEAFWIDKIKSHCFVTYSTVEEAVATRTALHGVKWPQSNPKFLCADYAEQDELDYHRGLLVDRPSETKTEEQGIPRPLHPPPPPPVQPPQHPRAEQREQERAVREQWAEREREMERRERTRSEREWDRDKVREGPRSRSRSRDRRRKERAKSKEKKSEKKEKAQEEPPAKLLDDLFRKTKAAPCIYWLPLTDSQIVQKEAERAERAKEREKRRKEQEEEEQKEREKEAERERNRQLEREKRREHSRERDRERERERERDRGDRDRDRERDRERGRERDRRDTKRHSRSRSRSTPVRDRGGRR

Row | Target | log2 fold change [1] | log2 fold change (volasertib) | log2 fold change [2] | log2 fold change (epoxomicin) | log2 fold change [3] | log2 fold change [4] | log2 fold change [5] | log2 fold change (rosiglitazone) | log2 fold change [6] | log2 fold change [7] | log2 fold change (saracatinib) | log2 fold change (sotrastaurin) | log2 fold change (alvocidib) | log2 fold change (Tubastatin A) | log2 fold change [8] | log2 fold change (defactinib) | log2 fold change (rucaparib) | log2 fold change [9] | log2 fold change (encorafenib) | log2 fold change [10]
1 | ATR (UniProt Q13535) | -0.063 | -0.197 | -0.02 | 0.048 | -0.071 | -0.041 | 0.052 | 0.049 | -0.017 | 0 | -0.044 | -0.013 | -0.107 | 0.02 | 0.014 | -0.035 | 0.008 | 0.039 | 0.008 | -0.024
2 | ARGLU1 (UniProt Q9NWB6) | 0.094 | -0.004 | 0.033 | -0.106 | 0.024 | 0.138 | 0.003 | 0.012 | 0.068 | 0 | 0.016 | 0.091 | 0.014 | 0.003 | -0.365 | -0.04 | -0.026 | -0.028 | -0.006 | 0.077
3 | APOBEC3G (UniProt Q9HC16) | 0.267 | -0.008 | 0.051 | -0.146 | 0.006 | – | -0.148 | -0.115 | 0.025 | – | 0.046 | 0.023 | – | -0.045 | -0.093 | -0.097 | 0.152 | -0.121 | -0.263 | 0.038
4 | ACIN1 (UniProt Q9UKV3) | -0.017 | -0.056 | -0.012 | -0.048 | -0.057 | 0.004 | -0.034 | 0.008 | -0.021 | -0.097 | -0.027 | -0.01 | -0.057 | 0.032 | -0.165 | -0.253 (active) | -0.017 | -0.054 | -0.038 | 0.003
5 | ANP32E (UniProt Q9BTT0) | -0.132 | -0.499 (active) | 0.04 | 0.054 | -0.085 | -0.128 | -0.051 | -0.025 | -0.058 | -0.147 | 0.006 | -0.105 | -0.109 | 0.052 | 0.041 | -0.239 | -0.108 | -0.06 | 0.159 | -0.022
6 | BPHL (UniProt Q86WA6) | 0.013 | -0.005 | 0.065 | 0.005 | 0.027 | -0.017 | -0.07 | 0.041 | 0.017 | 0.063 | 0.056 | 0.019 | -0.083 | -0.259 | 0.025 | -0.014 | 0.069 | 0.006 | -0.012 | -0.017
7 | ALG14 (UniProt Q96F25) | 0.2 | 0.11 | -0.077 | 0.382 | -0.014 | -0.215 | 0.062 | 0.016 | -0.124 | 0.443 | 0.049 | – | -0.14 | -0.027 | -0.001 | 0.091 | -0.173 | -0.022 | 0.028 | -0.002
8 | ATF1 (UniProt P18846) | 0 | 0.109 | -0.065 | 0.17 | 0.005 | 0.035 | 0.002 | -0.104 | – | -0.002 | – | -0.098 | 0.081 | -0.068 | -0.052 | 0.045 | -0.128 | – | -0.07 | 0.024
9 | ABCA3 (UniProt Q99758) | -0.155 | -0.093 | – | 0 | -0.035 | 0.168 | 0.108 | -0.172 | -0.013 | -0.263 | 0.009 | 0.121 | 0.047 | -0.05 | 0.065 | 0.108 | 0.11 | 0.011 | 0.192 | -0.039
10 | AFG1L (UniProt Q8WV93) | 0.047 | -0.223 | 0.207 | 0.035 | 0.017 | – | 0.063 | 0.021 | -0.122 | – | -0.038 | -0.075 | -0.195 | -0.204 | -0.011 | -0.131 | -0.057 | 0.002 | 0.025 | 0.088
11 | ARL4A (UniProt P40617) | – | – | – | – | – | – | – | 0.063 | – | – | – | – | – | – | – | – | – | – | – | –
12 | ARHGAP25 isoform 4 (UniProt P42331) | -0.031 | – | -0.031 | 0.083 | -0.103 | 0.072 | 0.134 | 0.088 | 0.127 | -0.221 | 0.249 | – | -0.128 | 0.079 | -0.023 | 0.02 | 0.168 | 0.131 | 0.212 | -0.212
13 | ARMC8 isoform 6 (UniProt Q8IUR7) | – | – | 0.048 | – | -0.196 | – | 0.016 | -0.004 | – | – | – | – | – | – | -0.088 | -0.114 | – | – | – | 0.108
14 | ATXN7L3 isoform 2 (UniProt Q14CW9) | -0.042 | – | -0.166 | – | 0.036 | – | – | -0.2 | – | – | – | 0.098 | – | – | -0.038 | – | 0.669 (active) | – | 0 | –
15 | AUH (UniProt Q13825) | 0.011 | 0.486 (active) | – | – | -0.129 | -0.094 | 0.128 | 0.021 | -0.183 | 0.086 | 0.184 | – | 0.016 | 0.152 | 0.003 | -0.055 | 0.065 | -0.062 | -0.005 | 0.006
16 | ADPRH (UniProt P54922) | – | 0.108 | 0.036 | -0.04 | -0.067 | 0.097 | 0.1 | 0.141 | – | -0.313 | – | -0.067 | – | 0.213 | -0.011 | -0.076 | – | – | – | 0.028
17 | BRD2 isoform 2 (UniProt P25440) | – | 1.76 (active) | – | – | 0.104 | 0.486 | 0.115 | 0.24 | -0.132 | 0.129 | 0 | -0.172 | -0.111 | -0.37 | 0.146 | -0.125 | – | 0.255 | – | -0.074
18 | BRAF, A0A2R8Y8E0 | – | – | 0.047 | – | -0.078 | – | – | – | – | – | – | – | – | -0.084 | 0.143 | – | – | – | – | –
19 | AZI2 (UniProt Q9H6S1) | -0.021 | – | -0.063 | – | -0.041 | – | 0.062 | -0.001 | – | – | – | -0.046 | – | -0.078 | 0.453 (active) | 0.018 | -0.12 | – | 0.012 | -0.093
20 | AUNIP isoform 2 (UniProt Q9H7T9) | – | -0.03 | – | – | 0.013 | – | -0.163 | – | -0.031 | – | -0.007 | -0.085 | 0.053 | 0.278 | 0.189 | 0.043 | – | -0.086 | – | 0.342
21 | BAP18 isoform 3 (UniProt Q8IXM2) | – | – | – | – | -0.028 | 0.028 | – | – | – | 0.2 | – | – | – | 0.301 | -0.129 | – | – | – | – | –
22 | AFDN isoform 1 (UniProt P55196) | -0.019 | – | – | 0.064 | -0.104 | -0.075 | -0.069 | 0.104 | 0.111 | 0.062 | -0.192 | -0.047 | -0.182 | – | -0.025 | 0.021 | 0.009 | -0.175 | 0.018 | -0.302
